Measured values as given in the supplement of paper PMC10042075.
Several values for one entry are separate records, joined by “and”; a condition that tells them apart may be missing. Equal values may be shown once. Where a name gives a salt, the structure may show the parent alone.

The compounds below were run on LASCPC-01 (assay: cell viability relative to DMSO control (fraction); higher = less growth inhibition (more viable cells)). Conditions: 2 µM; 72 h.
Outline: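 Serotonin-pathway compounds from a 7315-compound library were each tested at 2 μM for 72 hours in triplicate on LASCPC-01 human prostate cancer cells in 384-well plates. Viability was measured by CellTiter-Glo luminescence relative to solvent-control signal.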
`CN(C)CCC=C1c2ccccc2C=Cc2ccccc21` [Cyclobenzaprine hydrochloride] gave a cell viability of 0.947. Compound `CSc1ccc2c(c1)C(N1CCN(C)CC1)Cc1ccccc1S2` (centres undefined) [Methiothepin mesylate] has a cell viability of 1.03. In the case of `CN1CCC(=C2c3ccccc3C=Cc3ccccc32)CC1` [Cyproheptadine hydrochloride], the cell viability was 1.14. `CN1CCc2c(c3ccccc3n2Cc2ccccc2)C1` [Mebhydrolin napadisylate] was tested, and the cell viability was 1.03. `CCN(CC)CCOC(=O)c1cc(Cl)c(N)cc1OC` [SDZ-205,557 hydrochloride] showed a cell viability of 1.06. `CN1CCCCC1CCN1c2ccccc2Sc2ccc([S+](C)[O-])cc21` (centres undefined) [Mesoridazine Besylate] gave a cell viability of 1.07. `COc1ccccc1N1CCN(CCN(C(=O)C2CCCCC2)c2ccccn2)CC1` was tested, and the cell viability was 0.987 and 1.03. `CN1C2CCCC1CC(NC(=O)c1nn(C)c3ccccc13)C2` (centres undefined) [Granisetron hydrochloride] was tested, and the cell viability was 0.955. Work on `O=C(CCCCCN1CCN(c2ccccc2-c2ccccc2)CC1)NC1CCCc2ccccc21` (centres undefined) [LP 12 hydrochloride hydrate] yielded a cell viability of 0.972. Work on `CN(C)CCCc1cc(C(=O)Nc2ccc(-c3ccncc3)cc2)ccc1O` yielded a cell viability of 0.993. For `Cc1cc2c(cc1Cl)N(C(=O)Nc1ccc(Oc3cccnc3C)nc1)CC2`, the cell viability was 0.0538. In the case of `CN1[C@@H]2CC[C@H]1C[C@@H](OC(=O)c1c[nH]c3ccccc13)C2` [Tropisetron], the cell viability was 1.01. Compound `CN1CCC(=C2c3ccccc3CCc3sccc32)CC1` [Pizotifen] has a cell viability of 0.586. `COCCCN1CCC(NC(=O)c2cc(Cl)c(N)c3c2OCC3)CC1` [Prucalopride Succinat] gave a cell viability of 1.1. `COc1ccc2cc(Br)ccc2c1` [2-Bromo-6-methoxynaphthalene] showed a cell viability of 0.899. With `O=C1[C@H]2CCCC[C@H]2C(=O)N1CCCCN1CCN(c2nsc3ccccc23)CC1` [Perospirone] the cell viability was 0.997. `CN1CC2c3ccccc3Oc3ccc(Cl)cc3C2C1` (centres undefined) [Asenapine] was tested, and the cell viability was 0.974. With `CC(CN1c2ccccc2Sc2ccccc21)N(C)C` (centres undefined) [Promethazine] the cell viability was 1.11. In the case of `CC(C)COc1ccc(CNC(=O)N(Cc2ccc(F)cc2)C2CCN(C)CC2)cc1` [Pimavanserin], the cell viability was 0.72. Work on `CCCCN1CCC(CNC(=O)c2c3n(c4ccccc24)CCCO3)CC1` [Piboserod] yielded a cell viability of 1.21. For `COc1ccc(NC(=O)Nc2ccc(F)cc2F)cc1-c1c(Br)cnn1C` [Nelotanserin], the cell viability was 1.09. Compound `Cn1cc(C(=O)OCC2CCN(CCNS(C)(=O)=O)CC2)c2ccccc21` has a cell viability of 0.959. In the case of `CN1CCN2c3ccccc3Cc3ccccc3C2C1` (centres undefined) [Mianserin hydrochloride], the cell viability was 1.04. With `O=C(OC1C[C@@H]2CC3C[C@H](C1)N2CC3=O)c1c[nH]c2ccccc12` (some centres undefined) [Dalasetron Mesylate Hydrate] the cell viability was 0.985. `COc1cccc(CCc2ccccc2OCC(CN(C)C)OC(=O)CCC(=O)O)c1` (centres undefined) [Sarpogrelate hydrochloride] was tested, and the cell viability was 1.09. In the case of `CN1[C@@H]2CC[C@H]1CC(OC(=O)c1c[nH]c3ccccc13)C2` (some centres undefined) [3-Tropanyl-indole-3-carboxylate hydrochloride], the cell viability was 1.04. `NCCCCCNCC12CC3CC(CC(C3)C1)C2` [IEM 1754 dihydrobroMide] showed a cell viability of 0.808. For `Cc1cnc(CNCC2(F)CCN(C(=O)c3ccc(F)c(Cl)c3)CC2)nc1`, the cell viability was 0.989. `Cn1ccc2cc3c(cc21)CCN3C(=O)Nc1cccnc1` was tested, and the cell viability was 1.06.
